Data on 40 molecules can be found in PubChem BioAssay (Tox21).

SMILES strings stand for the structures. Values without a mark were called inactive. Records with an inconclusive call do not appear. Entries that show only a call come without a potency. Active and inactive are the calls of the source. Calls follow the shape of the full dose curve.
Potency is read from the fitted curve at half-maximal effect.

Sequence of Acetylcholinesterase (Homo sapiens) (P22303 whole entry, looked up): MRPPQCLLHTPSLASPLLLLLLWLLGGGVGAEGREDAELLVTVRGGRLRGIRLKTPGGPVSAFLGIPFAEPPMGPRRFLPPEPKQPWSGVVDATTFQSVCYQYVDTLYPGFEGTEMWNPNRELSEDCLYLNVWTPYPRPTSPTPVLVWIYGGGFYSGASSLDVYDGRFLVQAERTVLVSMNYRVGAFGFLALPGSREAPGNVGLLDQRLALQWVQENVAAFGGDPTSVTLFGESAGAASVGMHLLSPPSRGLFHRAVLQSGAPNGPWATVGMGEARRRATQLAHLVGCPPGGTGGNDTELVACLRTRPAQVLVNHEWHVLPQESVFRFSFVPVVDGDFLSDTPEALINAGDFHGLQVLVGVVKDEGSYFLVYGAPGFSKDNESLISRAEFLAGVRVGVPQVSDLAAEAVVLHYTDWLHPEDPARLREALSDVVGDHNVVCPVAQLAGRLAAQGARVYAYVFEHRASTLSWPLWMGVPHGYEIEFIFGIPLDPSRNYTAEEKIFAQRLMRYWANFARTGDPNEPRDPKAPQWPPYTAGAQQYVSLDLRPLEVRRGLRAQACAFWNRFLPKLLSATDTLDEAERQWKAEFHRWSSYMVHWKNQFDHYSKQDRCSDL

The first experiment addresses Acetylcholinesterase (Homo sapiens) (UniProt P22303). Description: Acetylcholinesterase (AChE) small molecule antagonists: colormetric cell-based qHTS assay (AID 1347395). Also: nearly all actives have a fitted effect of over 30% in size. The note with it: SH-SY5Y cells AChE activity, colorimetric (Ellman); series mostly up to 115 µM. Summed up:
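SH-SY5Y cells attached overnight, exposed to compound 30 min at 37 C, then given DTNB/acetylthiocholine; after 90 min at 37 C, colorimetric thiocholine read gives cellular AChE activity.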
In general terms: qHTS replaces the single test concentration by a dilution series.
On to `C/C=C/c1ccc(OCC)c(O)c1`, for which the Potency result was “inactive”.

In the case of `c1ccc2cc3c(ccc4ccccc43)cc2c1`, the Potency entry was “inactive”.

`CC1=CC[C@H](C(C)C)C=C1`: the Potency entry was “inactive”.

Turning to `O=C(Nc1ccc2c(c1)Cc1ccccc1-2)C(F)(F)F`, the Potency result was “inactive”.

On to `CCn1cc(C(=O)O)c(=O)c2cc(F)c(N3CCN(C)CC3)cc21`, for which the activity, negative = inhibition was 2.04% [at 23.6 µM].

Take `Clc1ccc2c(c1)Nc1ccccc1S2`: the Potency entry was “inactive”.

As for `O=c1[nH]c(=O)n([C@H]2C[C@H](O)[C@@H](CO)O2)cc1Br`, the Potency entry is “inactive”.

Regarding `C=C(C)C(=O)OCCOCCOCCOC(=O)C(=C)C`, the Potency entry is “inactive”.

On to `Cc1ccc(S(N)(=O)=O)cc1`, for which the Potency result is “inactive”.

As for `O=C(c1ccccc1)c1ccccc1O`, the Potency result is “inactive”.

Regarding `CC(C)c1cc(C(C)C)cc(C(C)C)c1`, the Potency result is “inactive”.

As to `CN(C)C=O`, the Potency entry was “inactive”.

`Fc1ccc(Br)cc1`: the Potency result is “inactive”.

For `CCCCCC1Nc2cc(C(F)(F)F)c(S(N)(=O)=O)cc2S(=O)(=O)N1` (stereo not given), the Potency is 15.5 µM (active).

In the case of `CCCCCCCCCCCCCCCCC`, the Potency result was “inactive”.

With `CCOC(=O)OCC`, the Potency result was “inactive”.

In the case of `CCOCCOCC`, the Potency result is “inactive”.

For the molecule `Nc1cccc2c1CN(C1CCC(=O)NC1=O)C2=O` (stereo not given), the Potency entry was “inactive”.

Turning to `Cc1cc(CCCOc2c(C)cc(-c3noc(C(F)(F)F)n3)cc2C)on1`, the Potency result is “inactive”.

In the case of `CC(c1cc(C(C)(C)C)cc(C(C)(C)C)c1O)c1cc(C(C)(C)C)cc(C(C)(C)C)c1O`, the Potency entry was “inactive”.

As for `O=c1[nH]c2ccc(S(=O)CCN3CCC(Cc4ccc(F)cc4)CC3)cc2o1` (stereo not given), the Potency was 6.33 µM (active).

`CCCCOC(=O)c1ccccc1`: the Potency entry is “inactive”.

For the molecule `O=C(O)c1cc(Cl)cc(Cl)c1`, the Potency result was “inactive”.

For the molecule `COC(=O)CC(=O)C(C)(C)C`, the Potency result was “inactive”.

On to `CO/N=C(/C(=O)N[C@@H]1C(=O)N2C(C(=O)[O-])=C(C[n+]3ccn4ncccc43)CS[C@H]12)c1nsc(N)n1`, for which the Potency result is “inactive”.

For `CCCCSCCCC`, the Potency entry is “inactive”.

On to `Cc1ccc(C(=O)c2ccccc2)cc1`, for which the Potency entry was “inactive”.

Turning to `O=Cc1c(Cl)cccc1Cl`, the Potency entry is “inactive”.

Regarding `O=C=NC1CCC(CC2CCC(N=C=O)CC2)CC1` (stereo not given), the Potency entry is “inactive”.

On to `COc1ccc(N)c(OC)c1`, for which the Potency result is “inactive”.

As for `C[C@@H]1C[C@H]2[C@@H]3CCC4=CC(=O)C=C[C@]4(C)[C@@]3(F)[C@@H](O)C[C@]2(C)[C@H]1C(=O)CO`, the Potency entry was “inactive”.

For `CC(C)CCCCCCOC(=O)C1CCCCC1C(=O)OCCCCCCC(C)C` (stereo not given), the Potency entry is “inactive”.

Turning to `Cc1ccc(C(C)(C)C)c(O)c1`, the Potency result is “inactive”.

Take `O=Cc1ccc([N+](=O)[O-])cc1`: the Potency result was “inactive”.

For `COC(CC(C)CCCC(C)(C)O)OC` (stereo not given), the Potency entry is “inactive”.

For `CCOC(=O)CC1(C)OCC(C)O1` (stereo not given), the Potency result is “inactive”.

Turning to `O=C(Nc1cccc(Cl)c1)OCC#CCCl`, the Potency result is “inactive”.

Turning to `CCCCCCCCCCCCCCCBr`, the Potency entry was “inactive”.

`CCOC(=O)CN1CCCC1=O`: the Potency entry is “inactive”.

As for `Clc1cc(Cl)nc(Cl)n1`, the Potency entry was “inactive”.

A further experiment has the same target. Nature of the experiment: Acetylcholinesterase (AChE) small molecule antagonists: enzyme-based qHTS assay (AID 1347397). Also: nearly all actives have a fitted effect of over 55% in size. The note with it: Potency: AChE enzyme activity inhibition; outcome: AChE enzyme activity inhibition; series mostly up to 115 µM. A digest of the protocol:
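Human recombinant acetylcholinesterase; substrate acetylthiocholine; thiocholine quantified with DTNB (colorimetric). Compound preincubation 30 min RT; reaction 10 min RT.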
For the molecule `C/C=C/c1ccc(OCC)c(O)c1`, the Potency result is “inactive”.

For the molecule `c1ccc2cc3c(ccc4ccccc43)cc2c1`, the Potency entry is “inactive”.

For `CC1=CC[C@H](C(C)C)C=C1`, the Potency result is “inactive”.

`O=C(Nc1ccc2c(c1)Cc1ccccc1-2)C(F)(F)F`: the Potency entry was “inactive”.

With `CCn1cc(C(=O)O)c(=O)c2cc(F)c(N3CCN(C)CC3)cc21`, the activity change, negative = inhibition was -0.504% [at 23.6 µM].

As to `Clc1ccc2c(c1)Nc1ccccc1S2`, the Potency result was “inactive”.

For `O=c1[nH]c(=O)n([C@H]2C[C@H](O)[C@@H](CO)O2)cc1Br`, the Potency entry was “inactive”.

`C=C(C)C(=O)OCCOCCOCCOC(=O)C(=C)C`: the Potency result is “inactive”.

In the case of `Cc1ccc(S(N)(=O)=O)cc1`, the Potency result is “inactive”.

With `O=C(c1ccccc1)c1ccccc1O`, the Potency entry is “inactive”.

Take `CC(C)c1cc(C(C)C)cc(C(C)C)c1`: the Potency result was “inactive”.

On to `CN(C)C=O`, for which the Potency result is “inactive”.

For the molecule `Fc1ccc(Br)cc1`, the Potency entry was “inactive”.

Take `CCCCCC1Nc2cc(C(F)(F)F)c(S(N)(=O)=O)cc2S(=O)(=O)N1` (stereo not given): the Potency was 21.9 µM (active).

As to `CCCCCCCCCCCCCCCCC`, the Potency result was “inactive”.

As for `CCOC(=O)OCC`, the Potency entry was “inactive”.

For `CCOCCOCC`, the Potency result is “inactive”.

Regarding `Nc1cccc2c1CN(C1CCC(=O)NC1=O)C2=O` (stereo not given), the Potency entry is “inactive”.

Turning to `Cc1cc(CCCOc2c(C)cc(-c3noc(C(F)(F)F)n3)cc2C)on1`, the Potency entry is “inactive”.

Regarding `CC(c1cc(C(C)(C)C)cc(C(C)(C)C)c1O)c1cc(C(C)(C)C)cc(C(C)(C)C)c1O`, the Potency entry is “inactive”.

Regarding `O=c1[nH]c2ccc(S(=O)CCN3CCC(Cc4ccc(F)cc4)CC3)cc2o1` (stereo not given), the Potency is 5.64 µM (active).

With `CCCCOC(=O)c1ccccc1`, the Potency result is “inactive”.

For `O=C(O)c1cc(Cl)cc(Cl)c1`, the Potency entry is “inactive”.

On to `COC(=O)CC(=O)C(C)(C)C`, for which the Potency entry was “inactive”.

Consider `CO/N=C(/C(=O)N[C@@H]1C(=O)N2C(C(=O)[O-])=C(C[n+]3ccn4ncccc43)CS[C@H]12)c1nsc(N)n1`, for which the Potency entry is “inactive”.

In the case of `CCCCSCCCC`, the Potency entry was “inactive”.

As for `Cc1ccc(C(=O)c2ccccc2)cc1`, the Potency entry was “inactive”.

As to `O=Cc1c(Cl)cccc1Cl`, the Potency entry was “inactive”.

Turning to `O=C=NC1CCC(CC2CCC(N=C=O)CC2)CC1` (stereo not given), the Potency result was “inactive”.

As to `COc1ccc(N)c(OC)c1`, the Potency result is “inactive”.

On to `C[C@@H]1C[C@H]2[C@@H]3CCC4=CC(=O)C=C[C@]4(C)[C@@]3(F)[C@@H](O)C[C@]2(C)[C@H]1C(=O)CO`, for which the Potency entry was “inactive”.

In the case of `CC(C)CCCCCCOC(=O)C1CCCCC1C(=O)OCCCCCCC(C)C` (stereo not given), the Potency entry is “inactive”.

`Cc1ccc(C(C)(C)C)c(O)c1`: the Potency result is “inactive”.

Regarding `O=Cc1ccc([N+](=O)[O-])cc1`, the Potency entry was “inactive”.

On to `COC(CC(C)CCCC(C)(C)O)OC` (stereo not given), for which the Potency entry was “inactive”.

With `CCOC(=O)CC1(C)OCC(C)O1` (stereo not given), the Potency result was “inactive”.

Regarding `O=C(Nc1cccc(Cl)c1)OCC#CCCl`, the Potency result was “inactive”.

Consider `CCCCCCCCCCCCCCCBr`, for which the Potency entry is “inactive”.

Regarding `CCOC(=O)CN1CCCC1=O`, the Potency entry is “inactive”.

As to `Clc1cc(Cl)nc(Cl)n1`, the Potency entry is “inactive”.
